Assay outcomes as filed in PubChem.
A selection: hits, their analogues and other compounds. The true share with any hit is near 12%.
Sfp inh: inhibitors of Bacillus subtilis Sfp phosphopantetheinyl transferase | Q9F4F7 | Biochemical Sfp PPTase activity, qHTS | Potency, µM, most hits filed as inhibitors | 3.5% of 310,000 active | AID 1490;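 further: the enzyme is Sfp with the accession as filed and its product quenches rhodamine fluorescence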
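Sfp 15 nM + cpd, 15 min RT; start w/ rhodamine-CoA 5 uM, BHQ-2-YbbR 12.5 uM (final); 50 mM Hepes pH 7.6, 10 mM MgCl2, 0.01% NP-40, 0.01% BSA; read 525/598 nm at 0 and 30 min.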
JMJD2A Tudor inh: inhibitors of human JMJD2A Tudor domain. O75164. AlphaScreen JMJD2A-Tudor / H3K4me3 peptide binding. Potency, µM (top dose mostly 114 µM), usual class: inhibitors. 4.4% of 390,000 active. AID 504339; further: nearly all actives have a fitted effect of over 50% in size
G9a block: G9a (human) methyltransferase inhibition. Q96KQ7. G9a H3K9 monomethylation, AlphaScreen, 2 h. Potency, µM (titrated, usually from 102 µM), actives largely listed as inhibitors. 8.8% of 350,000 active; further: nearly all actives have a fitted effect of over 75% in size
Target sequence (Q96KQ7 913-1193 limits assumed): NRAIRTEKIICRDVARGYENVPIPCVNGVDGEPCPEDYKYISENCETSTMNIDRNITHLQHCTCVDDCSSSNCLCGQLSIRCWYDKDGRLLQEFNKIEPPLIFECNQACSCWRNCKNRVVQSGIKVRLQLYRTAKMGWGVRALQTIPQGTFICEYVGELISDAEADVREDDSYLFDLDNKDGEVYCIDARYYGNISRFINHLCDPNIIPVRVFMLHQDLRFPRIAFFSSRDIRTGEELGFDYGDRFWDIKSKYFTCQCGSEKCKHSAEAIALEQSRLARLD
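AlphaScreen detection with an anti-monomethyl H3K9 antibody quantified product after a 2 h room-temperature reaction containing 500 nM biotinylated H3K9 peptide, 20 µM SAM and 20 nM enzyme, which had been preincubated 15 min with compound.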
BAZ2B inh: BAZ2B (human) inhibition; Q9UIF8; AlphaScreen BAZ2B-H3K14Ac peptide displacement; Potency, µM (top dose mostly 114 µM), actives largely listed as inhibitors; 4.4% of 360,000 active; further: nearly all actives have a fitted effect of over 60% in size
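BAZ2B 50 nM plus b-H3(5-23)K14Ac 50 nM, PBS pH 7.4/0.01% Tween-20, 30 min RT; compound added (max 110 uM), 30 min RT; streptavidin donor/Ni-chelate acceptor beads 10 ug/mL final, 20 min dark; AlphaScreen read.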
HP1b chromo inh: HP1-beta chromodomain-methylated histone interaction inhibition | Potency, µM (series often up to 114 µM), actives largely listed as inhibitors | AID 540317 | 0.56% of 390,000 active | AlphaScreen HP1-beta / biotin-H3K9me3 peptide binding | P83916; further: nearly all actives have a fitted effect of over 70% in size
Target sequence (P83916 whole entry, looked up): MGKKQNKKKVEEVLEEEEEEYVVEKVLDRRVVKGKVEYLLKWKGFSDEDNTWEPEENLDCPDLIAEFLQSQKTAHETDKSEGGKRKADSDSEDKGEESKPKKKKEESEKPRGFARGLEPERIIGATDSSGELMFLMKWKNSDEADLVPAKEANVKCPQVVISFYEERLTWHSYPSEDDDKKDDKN
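Compound inhibition of the preformed complex between 50 nM HP1-beta and 50 nM biotinylated H3K9me3 peptide was read by AlphaScreen. Buffer was PBS pH 7.4 with 0.01% Tween-20. Incubations ran 30 min at room temperature, with 10 ug/mL donor/acceptor beads.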
Each line names hits and unclear results; the compound was inactive in the other large screens. The call rests on the fitted dose curve; in most records, active means well fitted curve in the direction sought with a large enough effect; inconclusive means small, poorly fitted or top-dose-only effect, or another doubt; inactive means no such curve, though single readings can be large; an effect the other way counts as inactive or inconclusive.

Nc1c(O)cccc1C(=O)O	JMJD2A Tudor inh 56.2µM (no result: Sfp inh, G9a block, BAZ2B inh)
CC(C)CN(C(=O)COC(=O)C12CC3CC(CC(C3)C1)C2)c1c(N)n(Cc2ccccc2)c(=O)[nH]c1=O	none (no result: Sfp inh)
O=C(COC(=O)C12CC3CC(CC(C3)C1)C2)Nc1ccc2[nH]c(=O)[nH]c2c1	none
CCN(CC)CCN(C(=O)c1ccc2c(c1)OCCO2)c1nc2ccc(C)cc2s1	JMJD2A Tudor inh inconclusive, G9a block 79µM, BAZ2B inh 35µM
CCOC(=O)c1ccccc1NC(=O)N1CCn2c(C)ccc2C1CC (centres undefined)	G9a block 22µM
CCSc1oc(-c2ccccc2)nc1S(=O)(=O)c1ccccc1	G9a block inconclusive
OCCN1CCN(CC(O)COCCOc2ccc(Br)cc2)CC1 (centres undefined)	JMJD2A Tudor inh 17.8µM, HP1b chromo inh inconclusive
c1coc(CNc2nc(N3CCCCC3)nc3ccccc23)c1	Sfp inh inconclusive, G9a block inconclusive, BAZ2B inh inconclusive
N#Cc1c(-c2ccc(Cl)cc2)c(-c2ccc(Cl)cc2)nn(CCO)c1=O	JMJD2A Tudor inh inconclusive (no result: Sfp inh, G9a block, BAZ2B inh)
COc1cc2c(cc1OC)C1(Nc3c-2c(Cc2ccccc2)nn3-c2ccccc2)C(=O)Nc2ccccc21 (centres undefined)	JMJD2A Tudor inh inconclusive, G9a block 40µM, BAZ2B inh 50µM
CN(C)C1C(=O)C(C(N)=O)=C(O)[C@@]2(O)C(=O)C3=C(O)c4c(O)ccc(Cl)c4C(O)[C@H]3C[C@@H]12 (some centres undefined)	none (no result: JMJD2A Tudor inh, BAZ2B inh, HP1b chromo inh)
O=C(CCN1C(=O)/C(=C/c2ccccc2Cl)SC1=S)N1CCCC1	JMJD2A Tudor inh inconclusive, BAZ2B inh 25.1µM, HP1b chromo inh inconclusive
CN1CCN(CC(=O)Nc2ccc(Oc3ccccc3)cc2)CC1	none
O=C(Nc1nc2ccccc2n1CCN1CCCC1)C1CCCCC1	BAZ2B inh 50µM
O=C1N/C(=N\c2ccccn2)SC1Cc1ccc(Cl)cc1 (centres undefined)	JMJD2A Tudor inh 25µM, G9a block inconclusive
COc1ccc2ccccc2c1/C=N\n1c(C)cc(C)c(C(N)=O)c1=O	BAZ2B inh inconclusive
NC(=O)c1sc(=S)n2c1[nH]c(=O)c1sccc12	Sfp inh 40µM, JMJD2A Tudor inh inconclusive, G9a block 18µM
CCC(=O)Nc1nnc(-c2ccc(OC)cc2)o1	BAZ2B inh inconclusive
CN(C)CCNC(=O)C(=O)NCC(c1cccnc1)N1CCN(c2ccccc2)CC1 (centres undefined)	none (no result: Sfp inh)
CCOc1ccc(C(=O)Nc2ccc3c(c2)OCCO3)cc1Br	none (no result: Sfp inh)
CCn1c(CCNC(=O)c2ccc(C)cc2)n[nH]c1=S	JMJD2A Tudor inh 6.3µM, G9a block inconclusive
CC(=O)Nc1ccc(N2CCN(Cc3ccccc3)CC2)cc1	none
O=C(c1ccc(F)cc1)N1CCC(N2CCOCC2)CC1	JMJD2A Tudor inh 7.94µM, G9a block 10µM, BAZ2B inh inconclusive
O=C(N/N=C/c1cc(Br)c(O)c(Br)c1)c1cc2c(ccc3ccccc32)o1	Sfp inh inconclusive, JMJD2A Tudor inh 79µM, G9a block inconclusive, BAZ2B inh 40µM, HP1b chromo inh inconclusive
CCn1ccnc1CN1CCc2c([nH]c3ccccc23)C1C(C)(C)C (centres undefined)	JMJD2A Tudor inh inconclusive, G9a block inconclusive, BAZ2B inh inconclusive
Cc1nn(Cc2ccccc2)c(C)c1NC(=O)CCCn1nc([N+](=O)[O-])c(Cl)c1C	JMJD2A Tudor inh 39.8µM
CCOC(=O)N/N=C(C)/C=C/c1ccco1	G9a block 11.2µM
CC(C)=NNc1nc2sc3c(c2c(=O)[nH]1)CC(C)(C)OC3	Sfp inh 15.8µM, G9a block inconclusive
CCOC(=O)COn1c(-c2cccc(Cl)c2)nc2ccc([N+](=O)[O-])cc21	G9a block 50.1µM
Cc1cc(=S)c2cccc(C)c2[nH]1	Sfp inh 35.5µM, G9a block 56.2µM
CCCCCC(=O)Nc1ccc(C(=O)COC(=O)c2ccccn2)cc1	G9a block 50µM (no result: Sfp inh)
COc1ccc(CCNC(=O)C(=O)NCC(c2ccco2)S(=O)(=O)c2ccc(C)cc2)cc1 (centres undefined)	none (no result: Sfp inh)
Cc1nccn1CCc1n[nH]c(=S)n1Cc1ccccc1	JMJD2A Tudor inh 39.8µM, G9a block 2µM
COc1ccc(-n2c(=O)c3c(c4cc(OC)ccc4n3C)n(CCC(C)C)c2=O)cc1	none (no result: Sfp inh)
COc1cc2c(cc1OC)C1(C)N(CC2)C(C(C)=O)=NN1c1ccc(Cl)cc1 (centres undefined)	Sfp inh inconclusive, BAZ2B inh inconclusive (no result: G9a block)
CC(C)N1C(=O)C2C(c3ccccc3O)NC(C)(C(=O)O)C2C1=O (centres undefined)	Sfp inh 20µM, BAZ2B inh inconclusive
COc1cccc(NC(=O)C(Cc2ccccc2)n2cccc2)c1 (centres undefined)	BAZ2B inh inconclusive
Oc1ccc(-c2csc(-c3ccccc3)n2)cc1O	Sfp inh 56µM, JMJD2A Tudor inh 40µM, G9a block inconclusive, BAZ2B inh 56µM, HP1b chromo inh inconclusive
Cn1c2ccccc2c2nnc(SCCOc3ccccc3)nc21	none (no result: Sfp inh, G9a block, BAZ2B inh)
Cc1ccc(C(C)C)c(OCc2nn(CC(=O)c3ccc(Cl)cc3)c3[n+]2CCCCC3)c1	Sfp inh 31.6µM
Cc1cccc(NC(=S)N/N=C/c2ccc([N+](=O)[O-])s2)c1	JMJD2A Tudor inh 56µM, G9a block inconclusive, BAZ2B inh 10µM, HP1b chromo inh inconclusive
Cc1ccc(C2C(C#N)=C(N)Oc3c2c(=O)n(C)c(=O)n3C)cc1 (centres undefined)	G9a block inconclusive
c1coc(CNC2CCCCC2)c1	Sfp inh inconclusive, JMJD2A Tudor inh 7.08µM, G9a block inconclusive, BAZ2B inh inconclusive
COc1ccc(NC(=O)c2ccc3c(SCC(=O)O)c4c(nc3c2)CCCC4)cc1Cl	G9a block inconclusive (no result: JMJD2A Tudor inh, HP1b chromo inh)
C[C@@H]1O[C@H]2C3=C(C(=O)[C@H]4O[C@@H]4[C@H]3O)[C@@H]1[C@@H]1[C@@H](C)OC=C3[C@H](O)[C@H]4O[C@@H]4/C(=N\OCc4ccccc4)[C@]312	none (no result: JMJD2A Tudor inh, G9a block, BAZ2B inh, HP1b chromo inh)
CC(=O)Nc1ccc(-n2c(CCC(=O)O)ccc2-c2ccc(C)cc2)cc1	G9a block 14µM (no result: Sfp inh)
CCOC(=O)c1sc(NC(=O)Nc2ccccc2)cc1C	Sfp inh 35µM, G9a block inconclusive
Cc1cc(C)c(OCC(=O)OCC(=O)NC2CCCCCCC2)c(C)c1	none
OCCN(Cc1cccnc1)Cc1ccccn1	JMJD2A Tudor inh 50µM (no result: Sfp inh, G9a block, BAZ2B inh)
NC(=S)N/N=C/c1cccc(O)c1O	JMJD2A Tudor inh 28µM, G9a block inconclusive, BAZ2B inh 8.9µM
CCSc1nnc2ccc(-c3ccc(OC)c(OC)c3)nn12	JMJD2A Tudor inh inconclusive
Cc1cccc(N2C(=O)CCC2=O)c1	none
O=C(CSc1nc2ccccc2nc1Cc1ccccc1)Nc1ccccc1C(F)(F)F	none (no result: Sfp inh)
CC(=O)Nc1ccc(/C=N/NC(=O)c2cc3ccccc3nc2C)cc1	none
